The results in this text go back to PubChem BioAssay AID588397 (National Center for Advancing Translational Sciences (NCATS), 2011).

“And” between values parts separate entries of the source, which are not always exact repeats. Equal values may be shown once. Among all 1,300 compounds or so, about 1,000 (77%) were called active. Not shown: some 7% with an inconclusive outcome. The set was probably picked from earlier hits. Some of the results follow. Values without a mark were called inactive. Calls come from the whole dose curve; as a rule, active = well fitted inhibition curve with a large enough effect; inconclusive = small, poorly fitted or top-dose-only effect; inactive = no such curve, though single readings can be large or run the other way.
% is set by controls: 0 for no effect and ±100 for the full control effect; potency is the fitted concentration of half-maximal effect.

This experiment in a line: qHTS of small molecules that selectively kill Giardia lamblia: Hit Validation.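 Note: viability measured as ATP content by luminescence so killing lowers signal; nearly all actives have a fitted effect of over 65% in size.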 Conditions: Giardia lamblia trophozoite viability, dose-response; series mostly up to 38.3 µM; activity change, negative = killing: at the top concentration. From the text: Giardia lamblia is a human pathogen afflicting impoverished nations, and the most common cause of outbreaks of diarrhea in the United States. Giardia has been classified by the CDC as a category B bioterrorism organism. The favored anti giardiasis drugs in the US are metronidazole or tinidazole, compounds that have undesirable side effects. Moreover, increasing resistance to drug regimes and recurrence are a concern. It is thus clear that alternative drug treatments are needed.
In a collaboration between the University of Maryland, College Park and the NIH Chemical Genomics Center, a bioluminescence Giardia viability assay based on the trophozoites' ATP content was developed. This assay is suitable for high throughput screening, and miniaturized the assay for compound screening in 1536-well plates. The goal of the project is to screen the Molecular Libraries Small Molecule Repository (MLSMR) for compounds that selectively kill Giardia trophozoites.
NIH Chemical Genomics Center [NCGC]
NIH Molecular Libraries Probe Centers Network [MLPCN]
Assay Submitter (PI): Osnat Herzberg, University of Maryland, College Park, MD.
1. Dispense 2 ul/well media
2. Dispense 23 nl/well compounds
3. Dispense 4 ul/well Giardia trophozoites at a concentration of 100 cells/well
4. Incubate 48 hrs at 37 deg C anaerobically
5. Dispense 4 ul/well ATPLite 1-Step Luminescence assay kit
6. Incubate 15-30 min at room temperature
7. Read luminescence signal on ViewLux plate reader
Background: qHTS replaces the single test concentration by a dilution series.
As to `Cc1ccc(-n2c(C)cc(C(=O)COc3cccnc3[N+](=O)[O-])c2C)cc1`, the Potency is 0.516 µM (active). On the same count and under the same terms, next, `Cc1cc(C(=O)COc2cccnc2[N+](=O)[O-])c(C)n1-c1ccccc1F`: 1.16 µM (active); `O=[N+]([O-])c1ccc(/C=N/Nc2ccnc3cc(Cl)ccc23)o1`: 2.05 µM (active). The same measure, in the same setting: next, `O=c1c2c(-c3ccccc3)csc2ncn1/N=C/c1ccc(O)c([N+](=O)[O-])c1`: 2.9 µM (active); `O=C1NC(=S)S/C1=C\C=C\c1ccc([N+](=O)[O-])o1`: 0.326 µM (active); `CC1(C)CC(N=c2cc(-c3ccccc3)oc3ccc(Cl)cc23)CC(C)(C)N1`: 0.65 µM (active).

On to `Cc1cccc(-n2ncc3c(N4CCCC4)ncnc32)c1`, for which the Potency was 5.16 µM (active). On the same count and under the same terms, under `Cc1ncc([N+](=O)[O-])n1CCOC(=O)NC(NCc1ccccc1Cl)C(Cl)(Cl)Cl` (stereo not drawn) stands 0.146 µM (active); under `Cc1cc(C)cc(N=c2c([N+](=O)[O-])nn(-c3ccc4c(c3)OCCO4)n2O)c1`, 0.729 µM (active); under `CCOC(=O)N/N=C\c1ccc([N+](=O)[O-])o1`, 1.3 µM (active).

`O=[N+]([O-])c1c(C(Cl)Cl)nn(-c2ccccc2)c1N1CCOCC1`: the Potency was 1.83 µM (active). On to `N/C(=N\OC(=O)c1ccc(Cl)cc1[N+](=O)[O-])c1ccccn1`, for which the Potency was 8.18 µM (active). For `Cc1ccc(NC(=O)c2ccc([N+](=O)[O-])o2)cc1S(=O)(=O)N1CCOCC1`, the Potency was 0.729 µM (active). Still for that read-out and setting: under `N=NC(=O)c1ccccc1Nc1c(O)[nH]c2ccccc12` stands 1.03 µM (active); under `CCn1cc(-c2cc(C(=O)O)c3ccccc3n2)cn1`, 5.16 µM (active). As to `COCCn1c(C)cc(C(=O)COc2ccc(C)nc2[N+](=O)[O-])c1C`, the Potency was 0.918 µM (active).

Turning to `CCn1cc(C(=O)NCCC(C)C)c(=O)c2cc(F)c(N3CCN(C(=O)c4ccco4)CC3)cc21`, the “activity change, negative = killing” value is -21.5%.

Take `CC(Nc1nc(N2CCN(CCO)CC2)nc2ccccc12)c1ccccc1` (stereo not drawn): the Potency is 1.03 µM (active).

As for `Cc1cc(C)c2nc(NC(=O)c3ccc([N+](=O)[O-])o3)sc2c1`, the Potency is 1.16 µM (active). Regarding `O=C(Nc1nc2ccccc2s1)c1ccc([N+](=O)[O-])o1`, the Potency is 1.03 µM (active).

With `Cc1ccccc1NCC(=O)N/N=C\c1ccc([N+](=O)[O-])s1`, the Potency is 3.26 µM (active). The same measure, in the same setting: under `O=C(Cc1ccccc1)Nc1nnc(-c2cccs2)s1` stands 1.45 µM (active); under `O=C(O)c1cc2ccccc2c(N=Nc2cccnc2)c1O`, 2.05 µM (active). For the compound `CCOC(=O)C1CCN(c2c([N+](=O)[O-])c(C(Cl)Cl)nn2-c2ccccc2)CC1`, the Potency is 2.9 µM (active). Still for that read-out and setting: next, `CCN1CCN(Cc2ccc(NC(=O)Nc3ccccc3)cc2)CC1`: 9.18 µM (active); `CC(C)(C)c1cc(C(=O)N/N=C/c2ccc([N+](=O)[O-])s2)n[nH]1`: 3.65 µM (active); `O=C1SCCN1N=Cc1ccc([N+](=O)[O-])o1`: 0.326 µM (active). On to `CCc1nc2cc([N+](=O)[O-])c([N+](=O)[O-])cc2[nH]1`, for which the Potency is 6.5 µM (active). The same measure, in the same setting: next, `COc1cc(/C=C/c2ccc3cccc(OC)c3n2)c(OC(C)=O)c([N+](=O)[O-])c1`: 1.83 µM (active). The same measure, in the same setting: under `Cc1ccc(OCc2ccc([N+](=O)[O-])cc2)c([N+](=O)[O-])n1` stands 3.26 µM (active); under `COc1ccc(NC(C)C(=O)N/N=C/c2ccc([N+](=O)[O-])s2)cc1` (stereo not drawn), 1.63 µM (active). Consider `Cc1cnc([N+](=O)[O-])n1CCOC(=O)c1cccc(F)c1`, for which the Potency was 1.16 µM (active). With `COC(=O)[C@]1(C)N[C@H](CN(C)S(=O)(=O)c2ccc(-c3ccccc3)cc2)[C@@H]2C(=O)N(Cc3ccccc3)C(=O)[C@@H]21`, the “activity change, negative = killing” value is -4.41%.

As for `CCCCC(=O)Nc1ncc([N+](=O)[O-])s1`, the Potency was 0.23 µM (active).

Regarding `CCCC[n+]1c(/C=C/c2c(OC)cc(OC)cc2OC)ccc2ccccc21`, the “activity change, negative = killing” value was -13.9%. On the same count and under the same terms, under `COc1ccccc1C(=O)C1CCCN(C(=O)c2ccco2)C1` (stereo not drawn) stands 29.9%. `Cc1ccc2nc(NC(=O)C3CCCN(S(=O)(=O)c4cnc[nH]4)C3)sc2c1` (stereo not drawn): the “activity change, negative = killing” value was -7.55%.

For `S=C(NCCc1ccccc1)N/N=C/c1cccs1`, the Potency is 23.1 µM (active). On the same count and under the same terms, next, `Cn1c([N+](=O)[O-])cnc1COC(N)=O`: 1.16 µM (active). The same measure, in the same setting: under `CCOC(=O)C1=C(C)N=c2s/c(=C/c3cccc([N+](=O)[O-])c3O)c(=O)n2C1c1ccc(OC)cc1OC` (stereo not drawn) stands 1.83 µM (active); under `Cc1ccc(C)c(Sc2ccc(NC(=O)CCl)cc2)c1`, 0.918 µM (active); under `O=C1c2ccccc2C(=O)C1c1ccc2ccccc2n1`, 1.16 µM (active) and 1.63 µM (active). Same read-out and setting: next, `Cc1ccnc(NC(=O)c2ccc3c(c2)OCO3)c1`: 2.59 µM (active).

Consider `COc1ccc(OCc2nnc3n2N=C(c2ccc(OC)cc2)CS3)cc1`, for which the “activity change, negative = killing” value is -24.4%. As to `COc1ccc2cc3cc(C(=O)Nc4ccccc4N4CCN(C)CC4)oc3nc2c1`, the Potency is 2.05 µM (active).

As to `Cc1cc(NC(=O)c2ccc3c(c2)OCCO3)no1`, the Potency was 1.16 µM (active). On to `COc1ccc(-n2nc([N+](=O)[O-])c(=NCCc3ccc(C)cc3)n2O)cc1`, for which the Potency was 4.1 µM (active). On the same count and under the same terms, under `COc1ccc(/C=C/c2ccc3ccccc3n2)cc1OC` stands 4.6 µM (active).

Regarding `Cc1cc(C(=O)CCC(=O)NC(C)c2ccc(S(N)(=O)=O)cc2)c(C)s1` (stereo not drawn), the “activity change, negative = killing” value was -28%. For the compound `COc1nn(C(C)C(=O)N2N=C(C(F)F)CC2(O)C(F)F)cc1[N+](=O)[O-]` (stereo not drawn), the Potency was 0.46 µM (active). Turning to `O=[N+]([O-])c1ccc(CN2CCN(c3ccccc3Cl)CC2)o1`, the Potency was 0.65 µM (active).

`CCOC(=O)C1=C(C)NC2=C(C(=O)c3ccccc32)C1c1ccc([N+](=O)[O-])o1` (stereo not drawn): the Potency is 0.729 µM (active).

As for `O=c1[nH]c2cccnc2n1-c1ccc([N+](=O)[O-])cc1`, the Potency is 1.83 µM (active). Still for that read-out and setting: next, `CC(=O)c1c(COC(=O)c2ccc(F)cc2)nc2ccccc2[n+]1[O-]`: 6.5 µM (active); `O=Nc1c2ccc[nH]c-2c2ccc([N+](=O)[O-])cc12`: 1.03 µM (active).

As for `CC(CSc1nnnn1-c1ccccc1)Cn1c(N2CCCC2)nc2c1c(=O)[nH]c(=O)n2C` (stereo not drawn), the Potency is 0.183 µM (active).

In the case of `Cc1c(N=Nc2ccc(N(C)C)cc2)c(=O)n(-c2ccccc2)n1C`, the Potency is 0.65 µM (active).

Consider `Cc1cc(N2CCN(C)CC2)nc2ccc(NC(=S)N3CCN(c4ccc(Cl)cc4)CC3)cc12`, for which the Potency was 1.16 µM (active). Still for that read-out and setting: under `Cc1cnc([N+](=O)[O-])n1CCOC(=O)NC(=O)c1cccc(F)c1` stands 0.65 µM (active); under `COc1cc(/C=C2\SC(=O)N(c3ccc(Cl)cc3)C2=O)cc([N+](=O)[O-])c1O`, 4.1 µM (active); under `Cc1cnc([N+](=O)[O-])n1CCOC(=O)NC(=O)c1ccccc1Cl`, 1.16 µM (active). The same measure, in the same setting: under `Cn1c(/C(C#N)=C(\O)c2ccc([N+](=O)[O-])s2)nc2ccccc21` stands 1.16 µM (active); under `COc1ccc(CC(=O)Nc2ncc([N+](=O)[O-])s2)cc1OC`, 0.259 µM (active).
